Compound activity as filed in PubChem.
D3 ag – agonists of human D3 dopamine receptor; max activation, %; D3R DiscoveRx beta-arrestin cells, luminescence, 90 min; AID 652048; 410,000 compounds, 0.58% hits; P35462; in the data active = max activation above about 30%; note: 0% is about no effect
Target sequence (P35462 whole entry, looked up): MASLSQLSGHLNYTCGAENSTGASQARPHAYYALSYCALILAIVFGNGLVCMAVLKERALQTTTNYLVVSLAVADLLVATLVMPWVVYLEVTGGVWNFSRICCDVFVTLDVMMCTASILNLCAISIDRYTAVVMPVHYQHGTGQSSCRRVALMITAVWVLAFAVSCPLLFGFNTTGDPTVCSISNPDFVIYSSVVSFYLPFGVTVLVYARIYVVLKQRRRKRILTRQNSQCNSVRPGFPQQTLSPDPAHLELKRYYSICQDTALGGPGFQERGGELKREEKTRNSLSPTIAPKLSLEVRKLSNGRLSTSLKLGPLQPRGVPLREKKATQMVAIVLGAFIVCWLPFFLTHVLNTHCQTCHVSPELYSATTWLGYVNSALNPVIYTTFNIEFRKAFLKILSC
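Agonist mode: compounds and dopamine controls were applied to plated cells for 90 min at 37 degrees C after an overnight attachment at 1500 cells/well. Luminescent read-out followed 30 - 60 minutes at room temperature with DiscoveRx detection reagent.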
DRD3 antagonist – antagonists of human D3 dopamine receptor | D3R cells, DiscoveRx beta-arrestin luminescence, antagonist mode; stronger effect = lower value | P35462 | max response, negative = inhibition, % | 360,000 compounds, 2.5% hits; in the data active = max response below about -50%; inconclusive = no clear call, values can overlap the other calls; note: % is set by controls: 0 for no effect and ±100 for the full control effect
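Cells expressing the human receptor were seeded at 1500 cells/well, incubated overnight at 37 degrees C in 5% CO2, then exposed to library compounds with dopamine controls for 90 minutes at 37 degrees C before luminescent detection.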
D1 potentiator – potentiators of human D1 dopamine receptor; potentiation, % at 10 µM; HEK293 TREx D1 cells, calcium flux, dopamine EC20 potentiation; AID 504651; P21728; 360,000 compounds, 0.036% hits; in the data active = potentiation above about 30%; note: 0% is about no effect
D1 agonist – activates the human D1 dopamine receptor. P21728. activation, % at 2 µM. 360,000 compounds, 1% hits. HEK293 T-REx D1 cells, calcium flux, agonist mode; in the data active = activation above about 30%; note: 0% is about no effect
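Inducible HEK293 T-REx D1 cells, force-coupled to calcium signalling, were plated at 4000 cells/well with tetracycline and held overnight at 30 C. After no-wash calcium dye loading, compound-evoked calcium rise over 180 s flagged agonists.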
D1 antagonist – antagonists of human D1 dopamine receptor; P21728; HEK293 TREx D1 cells, calcium flux, dopamine EC80; stronger effect = lower value; activity change, negative = inhibition, % at 10 µM; 360,000 compounds, 3.2% hits; AID 504652; in the data active = activity change below about -30%; note: % is set by controls: 0 for no effect and ±100 for the full control effect
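Inducible Hek293 Trex D1 cells (tetracycline, overnight, 30 C). Calcium dye 30–90 min RT. Antagonist mode: EC80 dopamine added after 180 s compound read.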
* hit, by the source's call; ? = inconclusive; . = no result shown. In the library only some 6.1% were active in any assay of this set; here they are far more common.

SMILES	D3 ag	DRD3 antagonist	D1 potentiator	D1 agonist	D1 antagonist
O=C(COc1ccccc1-c1ccccc1)N/N=C/c1cccc2ccccc12	2.0	10.2	3.0	3.4	-0.9
CCN1CCC(C(=O)NC(c2ccc(F)cc2)c2ncccc2C)CC1 (stereo unspecified)	-15.2	?	.	.	.
CNC(=O)C1CCC(Cn2c(=O)c3sccc3n(CC(=O)N3CCCC3)c2=O)CC1 (stereo unspecified)	5.1	.	-5.6	0.9	-4.2
COC(=O)CSc1[nH]c2ccc(Br)cc2c1[N+](=O)[O-]	-0.7	7.1	-10.2	2.7	-6.6
Cc1cc(NC(=O)CS(=O)(=O)c2cn(Cc3cccc(F)c3)c3ccccc23)no1	1.3	-19.4	2.5	1.7	-4.4
NS(=O)(=O)c1ccc(CCNCc2cc(Br)ccc2OCc2ccccc2F)cc1	-11.1	-9.0	-2.8	25.3	-31.0*
Cc1ccc(C)c(CSc2nc3c([nH]c4ccccc43)c(=O)n2C)c1	-0.7	.	-1.6	0.7	6.5
O=[N+]([O-])c1cc(S(=O)(=O)N2CCOCC2)ccc1N1CCCC1	1.2	-5.0	5.9	1.1	-30.8*
CCc1ccc(OCC(=O)Nc2ccc(S(=O)(=O)N3CCOCC3)cc2)cc1	2.1	15.6	-0.9	44.2*	-1.2
c1ccc(-c2nc3ccccc3[nH]2)cc1	-26.3	-93.6*	2.2	0.1	2.8
COc1ccc(S(=O)(=O)Nc2ccc3c(c2)N(C(C)=O)CCC3)cc1F	6.9	.	-0.2	8.4	-16.3
O=C(Nc1ccccc1)c1cccc(S(=O)(=O)Oc2ccc([N+](=O)[O-])cc2)c1	0.2	0.4	-4.7	17.7	-30.2*
CCCc1c(-c2cccc(Cl)c2)ncn1Cc1cccc(-c2ccccc2)c1	51.7*	-18.9	.	.	.
O=C(Cn1cnc2c(OCc3ccccc3)ncnc21)NCc1ccccn1	0.0	-67.2*	.	.	.
CCCCCCOc1ccc(N2C(=O)CC(SCCN)C2=O)cc1 (stereo unspecified)	1.7	3.3	-8.2	64.3*	-16.2
S=c1[nH]nc(-c2cc(-c3ccccc3)n[nH]2)n1/N=C/C(Br)=C/c1ccccc1	-15.8	-66.7*	-6.0	-0.1	6.8
CC1=C(c2ccc(C(C)C)cc2)S(=O)(=O)NC1=NCc1ccccc1C	-6.3	.	-0.8	2.6	-9.9
O=c1ccc2c(-c3ccccc3)c3ccc(O)cc3oc-2c1	12.0	33.3	8.2	-0.2	-3.8
CCOC(=O)c1c(C)n(-c2ccc(C)cc2)c2ccc(O)c(CN(C)C)c12	5.5	5.6	-11.2	33.9*	-23.5
O=C(NCc1ccco1)c1ccc2c(c1)N(Cc1ccccc1F)C(=O)c1ccccc1S2(=O)=O	9.4	.	-4.2	5.5	1.6
Fc1ccc(NC(=S)NC2CCN(Cc3ccccc3)CC2)cc1	1.5	-54.5*	-6.5	19.7	-7.3
O=C(N/N=C/c1cc([N+](=O)[O-])ccc1O)C1CC1	-27.2	-86.2*	-3.0	2.5	-4.1
Cc1ccc(C2C=C(c3ccccc3OC(F)F)Nc3ncnn32)cc1 (stereo unspecified)	0.4	6.5	8.1	1.9	10.3
CCc1cc2cccc(C)c2nc1SCC(=O)N1CCN(C(=O)c2ccco2)CC1	40.6*	70.3	-1.1	3.8	5.5
C/C(=N\NC(=O)c1ccncc1)c1cc2ccccc2oc1=O	0.8	6.1	2.5	4.2	-34.2*
SMILES	D3 ag	DRD3 antagonist	D1 potentiator	D1 agonist	D1 antagonist
CC(C)N1C(=O)NC2(c3ccccc3)N(C)C(=O)N(C)C12c1ccccc1 (stereo unspecified)	2.4	2.4	0.5	3.7	7.5
CN(C)c1ccc(CNC(=O)C2CCCN(S(=O)(=O)c3ccc4c(c3)CCCC(=O)N4)C2)cc1 (stereo unspecified)	-3.1	.	-3.2	0.1	-8.2
COC(=O)c1c(NC(=O)c2ccccc2)sc2c1CC(C)(C)NC2(C)C	0.5	-26.1	-2.0	2.4	-31.1*
COC(=O)c1cc(=O)c2cccc(OC)c2[nH]1	-3.4	9.2	-3.5	1.1	-3.9
CN(Cc1ccccc1)C(=O)c1c[nH]c2ccc(S(=O)(=O)Nc3ccccc3F)cc2c1=O	-4.2	.	2.7	-0.1	3.8
ClC(CCN1CCN(Cc2ccccc2)CC1)c1ccccc1 (stereo unspecified)	-49.2	-64.0*	.	.	.
CC1(Cc2cccc(C(N)=O)c2)C(=O)Nc2c(Cl)cccc21 (stereo unspecified)	7.1	27.5	.	.	.
